# Data as given in PubChem BioAssay (NCATS).
# Records with an inconclusive call do not appear. A call without a number means that no potency is given here. Active and inactive are the calls of the source. Calls follow the shape of the full dose curve.
# Test: Cytotoxicity counterscreen for inhibitors of SARS-CoV-2 cell entry (AID 1645845); also: nearly all actives have a fitted effect of over 50% in size
# Conditions: cell viability (SARS-CoV-2 entry assay cells); series mostly up to 57.1 µM; activity change, negative = cytotoxicity: at the top concentration
# Method in brief: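 HEK293-ACE2 cells (Expi293F stably expressing human ACE2) seeded overnight, then compound for 1 h plus 48 h at 37C. Viability as ATP content by luminescence; normalized to wells with cells and media-only wells.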
SMILES,outcome,Potency
CN1CCCCC1CCN1c2ccccc2Sc2ccc(S(C)=O)cc21 (stereo not drawn),inactive,–
O=c1[nH]c2ccccc2n1CCCN1CCN(C(c2ccccc2)c2ccccc2)CC1,inactive,–
CCOC(=O)c1ccc(OC(=O)CCCCCN=C(N)N)cc1,–,inactive
